# Laboratory results: PubChem BioAssay (NCATS)
# Unmarked numbers belong to inactive results. The source made the active and inactive calls. The call rests on the fitted dose curve; in most records, active means well fitted curve in the direction sought with a large enough effect; inactive means no such curve, though single readings can be large or run the other way.
# Molecular target: Alpha-galactosidase (Coffea arabica) (UniProt Q42656)
# Assay: Counterscreen for Glucocerebrosidase Inhibitors: qHTS Assay for Coffee Bean alpha-Galactosidase at pH 5.9 (AID 998);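 further: plate controls were uninhibited enzyme for no effect and no-enzyme basal signal for full effect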
# Conditions: coffee bean alpha-galactosidase enzyme assay; series mostly up to 76.9 µM; activity, negative = inhibition: at the top concentration
# Text: NIH Chemical Genomics Center [NCGC]
# NIH Molecular Libraries Screening Centers Network [MLSCN]
# PI Name: Zheng, Wei [NIH]
# Alpha-galactosidase is a homodimeric glycoprotein that hydrolyzes the terminal alpha-galactosyl moieties from glycolipids and glycoproteins. Deficiency of this enzyme results in Fabry Disease with progressive accumulation of globotriaosylceramide and other glycosphingolipids in vascular endothelial cells that causes renal failure, myocardial infarction and stroke, and premature death in patients. It has reported that the improper folding and trafficking of alpha-galactosidase resulted from the genetic mutations may account for a significant numbers of Fabry patients. […] We optimized this coffee bean alpha-galactosidase assay in 1536-well plate format as a counter-screen assay for identifying the selective small molecule inhibitors of other lysosomal enzymes.
# NCGC Assay Protocol Summary:
# This is a fluorogenic enzyme assay with 4-Methylumbelliferyl alpha-D-galactopyranoside as the substrate and green coffee bean […] (from Sigma-Aldrich) as the enzyme preparation. Upon the hydrolysis of this fluorogenic substrate, the resulting product, […]. 4-Methyllumbelliferone, can be excited at 365 nm and emits at 440 nm which can be detected by a standard fluorescence plate reader. Data were normalized to the controls for basal activity (without enzyme) and 100% activity (with enzyme). In the AC50 values were determined from concentration-response data modeled with the standard Hill equation.
# Assay buffer: 50 mM citric acid, 0.005% Tween-20, pH 5.9. (pH 5.9 is an optimal condition for this enzyme assay.)
# 1536-well assay protocol for the coffee bean alpha-galactosidase:
# (1) Add 2 ul/well of enzyme (2 nM final)
# (2) Add 23 nL compounds in DMSO solution. The final titration was 0.7 nM to 77 uM.
# (3) Add 1 ul of substrate (80 uM final)
# (4) Incubate at room temperature for 20 min.
# (5) Add 2 ul stop solution (1M NaOH and 1M Glycine mixture, pH 10)
# (6) Detect the assay plate in a ViewLux plate reader (PerkinElmer) with Ex=365 nm and Em=440nm.
# Keywords: Alpha-galactosidase, Fabry Disease, pharmacological chaperone, chaperone therapy, high throughput screening, alpha-galactosidase inhibitor, MLSMR, MLSCN, NIH Roadmap, qHTS and NCGC
# Sequence of Alpha-galactosidase (Coffea arabica) (Q42656 whole entry, looked up): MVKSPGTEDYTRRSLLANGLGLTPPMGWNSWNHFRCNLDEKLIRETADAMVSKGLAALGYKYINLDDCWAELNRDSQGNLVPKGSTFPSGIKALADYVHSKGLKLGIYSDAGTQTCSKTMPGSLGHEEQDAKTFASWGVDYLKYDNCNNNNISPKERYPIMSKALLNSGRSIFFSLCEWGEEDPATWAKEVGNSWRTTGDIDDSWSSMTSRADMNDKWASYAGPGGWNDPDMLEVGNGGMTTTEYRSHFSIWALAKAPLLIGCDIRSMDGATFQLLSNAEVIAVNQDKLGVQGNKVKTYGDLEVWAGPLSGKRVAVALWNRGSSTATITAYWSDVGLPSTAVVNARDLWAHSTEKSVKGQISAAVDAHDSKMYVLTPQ
Compound,"activity, negative = inhibition [%]",outcome
NC(=O)c1ncn([C@@H]2O[C@H](CO)[C@@H](O)[C@H]2O)n1,-4.29,
NC1(C(=O)O)CCCCC1,1.74,
CCN1C(=O)C=CC1=O,2.7,
O=C(O)CC[C@@H](C(=O)O)N1C(=O)c2ccccc2C1=O,3.51,
Cc1ccc2c(c1)C(N1CCN(C)CC1)=Nc1cccnc1N2,-1.86,
COc1ccc(CNC(=O)/C=C\c2ccc3[nH]cc(CCN(C)C)c3c2)cc1,-1.84,
Nc1cc(Cl)c(NC2=NCCN2)c(Cl)c1,-4.04,
O=C(c1cc(O)c(O)c([N+](=O)[O-])c1)c1ccccc1F,-6.06,
C[C@H](O)C(=O)C1=Nc2c(nc(N)[nH]c2=O)NC1,-4.74,
C=CCN1CCC2(C)c3cc(O)ccc3C[C@H]1[C@H]2C,,inactive
CCCC1O[C@@H]2C[C@H]3[C@@H]4CCC5=CC(=O)C=C[C@]5(C)[C@H]4[C@@H](O)C[C@]3(C)[C@]2(C(=O)CO)O1 (stereo not given in full),-2.66,
O=c1onc2cnc3ccccc3n12,-4.6,
O=C(O)/C(=C/c1c(C(=O)O)[nH]c2cc(Cl)cc(Cl)c12)c1ccccc1,2.65,
CC(C)NC[C@@H](O)COc1cccc2ccccc12,,inactive
O=C1NC(=O)c2cc(Nc3ccccc3)c(Nc3ccccc3)cc21,-2.83,
CCCCCCCCCCCCCCSCC(=O)O,-0.795,
O=C(N[C@@H](Cc1ccccc1)C(=O)CCl)OCc1ccccc1,5.04,
O=C1NCN(c2ccccc2)C12CCN(C[C@H]1COc3ccccc3O1)CC2,2.56,
COc1ccccc1N1CCN(CCCNc2c(C)c(=O)n(C)c(=O)n2C)CC1,3.41,
CC(N)=O,-3.85,

Compound,"activity, negative = inhibition [%]",outcome
COc1ccc(C(=O)NCc2cccnc2)cc1C(=O)NCc1cccnc1,1.85,
COc1ccc(-c2ccc(N)[n+](CCCC(=O)O)n2)cc1,0.379,
CN=C(N)NCCC[C@H](N)C(=O)O,-2.06,
N[C@H](CCCCCP(=O)(O)O)C(=O)O,,inactive
CC[C@@H]1Cc2cc(O)ccc2C2=C1c1ccc(O)cc1C[C@H]2CC,10,
O=C(O)C1=CCNCC1,3.88,
N=C(N)SCCN,-0.888,
O=C1NC(=O)C(c2ccccc2[N+](=O)[O-])=C1Nc1ccc(O)c(Cl)c1,-2.89,
O=C(OCCN1CCOCC1)C1(c2ccccc2)CCCCC1,3.73,
NCCCCCCCCCCN,2.77,
C[C@H](N)Cc1c[nH]c2ccc(O)cc12,-0.791,
CC(C)NC[C@H](O)COc1ccc(CC(N)=O)cc1,,inactive
CC(=O)C(C)=O,-1.96,
O=Nc1c(-c2c(O)[nH]c3cc(Br)ccc23)[nH]c2ccccc12,-3.96,
CN(C(=O)Cc1ccc(Cl)c(Cl)c1)[C@@H](CN1CCCC1)c1cccc(OCC(=O)O)c1,0.0687,
NC/C=C\C(=O)O,,inactive
O=[N+]([O-])c1cccc2cn[nH]c12,1.5,
C1CCc2nnnn2CC1,1.53,
Clc1nccc2c1ccc1ccccc12,0.237,
C[N+](C)(C)CC=O,-1,
